In the library only some 2.9% were active in any assay of this set; here they are far more common.
pPAFAH FP inh: pPAFAH enzyme inhibitors, primary screen, biochemical, fluorescence polarization, human | Platelet-activating factor acetylhydrolase (Homo sapiens), Q13093 | recombinant pPAFAH, FP-rhodamine probe fluorescence polarization | inhibition, % at 3.39 µM | 1.5% of 330,000 active | AID 463082, 2010;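 active means inhibition above the mean inhibition across the screen plus 3 SD, cut at about 25% in these data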;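 further: inhibitors block binding of the rhodamine activity-based probe so polarization drops; 0% = enzyme with DMSO and 100% = wells lacking pPAFAH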
PAFAH1B2 inh: PAFAH1B2 enzyme inhibitors, primary screen, biochemical, fluorescence polarization, human. AID 492953, 2010. recombinant PAFAH1B2, FP-rhodamine activity probe. inhibition, % at 3.39 µM. 1.2% of 340,000 active. Platelet-activating factor acetylhydrolase IB subunit alpha2 (Homo sapiens), P68402;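 active means inhibition above the mean of all tested compounds plus 3 SD, cut at about 24% in these data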;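 further: 0% = enzyme with DMSO and 100% = wells lacking PAFAH1B2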
Target sequence (P68402 whole entry, looked up): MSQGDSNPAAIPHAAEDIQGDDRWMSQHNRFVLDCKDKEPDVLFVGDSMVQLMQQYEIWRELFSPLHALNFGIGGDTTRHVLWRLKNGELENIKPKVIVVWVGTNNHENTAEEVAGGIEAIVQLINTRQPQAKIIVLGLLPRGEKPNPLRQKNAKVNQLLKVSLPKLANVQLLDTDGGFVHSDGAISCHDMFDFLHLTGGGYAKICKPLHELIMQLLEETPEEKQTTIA
PME-1 primary: PME-1 inhibitors via competitive probe labeling, primary screen, biochemical, fluorescence polarization, FP-Rh probe, HTS; recombinant PME-1; inhibition, % at 5.9 µM; 0.53% of 320,000 active; AID 2130, 2009;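 active means inhibition above the campaign mean of all compounds plus 3 SD, cut at about 26% in these data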;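 further: competitive labeling of PME-1 active site by serine hydrolase directed probe; 0% = PME-1 with DMSO and 100% = wells lacking PME-1 enzyme; inhibitors block probe labeling so polarization falls and inhibition rises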
Fam108B counter: mouse Fam108B serine hydrolase inhibitors, primary screen, counter-screen for RBBP9 inhibitor project, biochemical, fluorescence polarization | recombinant Fam108B, FP-Rh probe fluorescence polarization | inhibition, % at 9.51 µM | 0.33% of 300,000 active;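 active means inhibition above the screen mean inhibition plus 3 SD, computed separately per campaign, cut at about 18% in these data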;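 further: inhibitors lower polarization as less probe binds the enzyme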
PAFAH2 inh: PAFAH2 enzyme inhibitors, primary screen, biochemical, fluorescence polarization, human; Platelet-activating factor acetylhydrolase 2, cytoplasmic (Homo sapiens), Q99487; recombinant PAFAH2, FP-rhodamine activity probe; inhibition, % at 3.39 µM; 0.99% of 340,000 active;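 active means inhibition above the mean over all tested compounds plus 3 SD, cut at about 30% in these data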;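 further: inhibitors block probe labeling of enzyme so polarization drops; 0% = enzyme with DMSO and 100% = wells lacking PAFAH2 protein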
PAFAH1B3 inh: PAFAH1B3 enzyme inhibitors, primary screen, biochemical, fluorescence polarization, human; Platelet-activating factor acetylhydrolase IB subunit alpha1 (Homo sapiens), Q15102; recombinant PAFAH1B3, FP-rhodamine probe; inhibition, % at 3.39 µM; 0.28% of 340,000 active; AID 492972, 2010;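 active means inhibition above the screen-wide average of all tested compounds plus 3 SD, cut at about 25% in these data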;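 further: 0% = enzyme with DMSO only and 100% = wells lacking PAFAH1B3 protein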
Target sequence (Q15102 whole entry, looked up): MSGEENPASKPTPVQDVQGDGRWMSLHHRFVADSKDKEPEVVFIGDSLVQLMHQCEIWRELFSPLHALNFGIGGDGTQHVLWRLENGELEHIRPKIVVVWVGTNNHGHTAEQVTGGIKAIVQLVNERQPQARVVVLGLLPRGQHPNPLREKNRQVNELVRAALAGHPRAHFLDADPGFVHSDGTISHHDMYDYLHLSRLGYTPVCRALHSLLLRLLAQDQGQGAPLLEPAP
* marks the source's active call; other numbers are inactive results; . = no result given.

SMILES | pPAFAH FP inh | PAFAH1B2 inh | PME-1 primary | Fam108B counter | PAFAH2 inh | PAFAH1B3 inh
O=C(CN1CCN(S(=O)(=O)c2ccc(Cl)cc2)CC1)NC1CCCC1 | -3 | 29* | 5 | 1 | 2 | 6
CCNC(=S)N1CCN(CCNC2=CC(=O)CC(C)(C)C2)CC1 | 1 | 3 | -2 | -1 | -1 | -1
Cc1nc(CNS(=O)(=O)c2ccc3c(c2)CCCC3)cs1 | 3 | 4 | -4 | 1 | 5 | -2
O=C(CSc1nnc(NC(=O)C2CC2)s1)Nc1cccc(F)c1 | 0 | 2 | 1 | -2 | -2 | -6
NC(=O)c1ccc[n+](CC(=O)OCCC23CC4CC(CC(C4)C2)C3)c1 | -3 | 26* | -3 | -4 | 0 | 0
O=C(COC(=O)CSc1ccc([N+](=O)[O-])cc1)NCCCc1ccccc1 | 20 | 30* | 5 | 3 | 0 | 2
Cc1ccc(NS(=O)(=O)c2cccc(C(=O)Nc3c(C)n(C)n(-c4ccccc4)c3=O)c2)cc1 | 25* | . | -6 | -1 | . | .
CCOC(=O)c1ccc2c(c1)C1C=CCC1C(C(=O)OCC)N2 (stereo not drawn) | 28* | 3 | 8 | 7 | 10 | 15
O=S(=O)(c1ccc(Cl)cc1)N1CCN(CCc2ccccc2)CC1 | -10 | 28* | -11 | -1 | 1 | 13
O=C(COC(=O)C1CC2C=CC1C2)NCCc1ccccc1 (stereo not drawn) | 1 | 2 | 2 | -1 | 3 | 9
COc1ccc(-c2nc(CS(=O)CC(=O)N3CCN(C)CC3)c(C)o2)cc1 (stereo not drawn) | 6 | -1 | 6 | 5 | 5 | -1
Cc1nn(-c2ccc(F)cc2)c2nc(N)c(C#N)c(-c3cccs3)c12 | -2 | 2 | -7 | -7 | -2 | -6
N/C(=N\OC(=O)CCCN1C(=O)c2ccccc2C1=O)c1ccccn1 | 5 | -1 | -3 | -2 | 9 | 10
O=C(CSc1ccc(Cl)cc1)Nc1ccc(C2SCCS2)cc1 | 6 | 16 | 4 | 3 | 5 | 6
COc1ccc(C2=NN(c3nc(-c4ccc(CNC(C)=O)cc4)cs3)C(c3ccco3)C2)cc1 (stereo not drawn) | 25* | 1 | -10 | -9 | -3 | -10
CCOC(=O)N1CCc2c(sc(NC(=O)c3ccc(Cl)s3)c2C(N)=O)C1 | 25* | . | -6 | 9 | . | .
COc1cccc2c1C(=O)c1c(O)c3c(c(O)c1C2=O)CC(O)(C(C)=O)CC3OC1CC(O)C(O)C(C)O1 (stereo not drawn) | . | 65* | . | . | 68* | 52*
Nc1ncc(N=Nc2cc(C(=O)O)ccc2Cl)s1 | 26* | 8 | -3 | 14 | 22 | 22
CCN(Cc1ccccc1)c1ccc(/C=N/NS(=O)(=O)c2cccc([N+](=O)[O-])c2)cc1 | 4 | 45* | 4 | 4 | 5 | -4
CC(C)N(C(=O)Cn1c(-c2ccccc2Cl)nc2ccccc21)c1ccccc1 | 26* | 14 | 2 | 1 | 0 | 0
CCCn1c(=O)c2ccccc2n2c(Sc3nnnn3-c3ccccc3)nnc12 | 27* | -3 | 4 | 0 | -7 | 8
CC(=O)c1ccc(S(=O)(=O)NCCC(=O)OCC(=O)NCCc2ccccc2)cc1 | 16 | 4 | 6 | -8 | -4 | -3
COC(=O)c1ccc(NC(=O)Nc2ccc(OC)cc2)cc1 | -3 | 3 | 29* | 5 | 6 | 1
COC(=O)[C@H](C)NC(=O)NCc1ccc(S(N)(=O)=O)cc1 | 3 | 5 | -3 | -1 | -7 | -4
c1ccc2nc3c(ccc4ccccc43)cc2c1 | . | 2 | . | . | 2 | 5
SMILES | pPAFAH FP inh | PAFAH1B2 inh | PME-1 primary | Fam108B counter | PAFAH2 inh | PAFAH1B3 inh
CN(CC(=O)Nc1ccccc1Cl)C(=O)COC(=O)c1ccc([N+](=O)[O-])s1 | 10 | 19 | . | . | 34* | 48*
COc1cccc(Oc2ccc(S(=O)(=O)N3CCCC3)cc2[N+](=O)[O-])c1 | 2 | 7 | 26* | 2 | -3 | 1
Cc1nc2ccccc2c(=O)n1NC(=O)Nc1ccccc1 | 2 | -6 | 4 | 4 | -2 | -2
COc1ccc(C(=O)C2CCCN(C(=O)C3CCOCC3)C2)c(C)c1 (stereo not drawn) | 1 | 8 | -1 | 0 | -4 | 0
CC(C)(C)[C@H]1COC(=O)[C@@H](Cc2ccc(F)cc2)C/C=C\C[C@@H](CC(=O)N[C@H](CO)Cc2ccccc2)C(=O)N1 | 6 | 66* | . | . | -5 | -6
Cc1ccc(O)c(N)c1 | 12 | -2 | 12 | . | 5 | 10
CCCn1c(CCC(=O)Nc2ccccc2Cc2ccccc2)nc2cc(S(=O)(=O)N3CCOCC3)ccc21 | -5 | -4 | 37* | -14 | -12 | -10
Cc1ccc2nc(SCC(=O)NCc3ccc4c(c3)OCO4)nc(=O)n2c1 | 9 | -1 | -3 | 0 | 1 | 3
N#CC1=C(N)Oc2c(ccc3cccnc23)C1c1ccccc1 (stereo not drawn) | 12 | 2 | 9 | 5 | 3 | 13
Cc1ccc(-c2cnc(SCCNC(=O)c3ccco3)[nH]2)cc1 | 0 | -1 | -4 | 1 | 7 | -1
Cc1[nH]c2ccccc2c1/C=N/Nc1nc(Nc2ccccc2)nc(N2CCOCC2)n1 | 17 | 11 | 39* | 12 | -16 | 21
Cc1cccc(NC(=O)COC(=O)c2cccc3c2C(=O)c2ccccc2C3=O)c1C | 31* | 4 | 41* | 5 | 13 | 13
CC(=O)c1cccc(NC(=O)COC(=O)CCNS(=O)(=O)c2ccccc2)c1 | 29* | 5 | . | . | 8 | 8
N#Cc1ccc(C(=O)OCC(=O)Nc2cccc(S(=O)(=O)N3CCCCC3)c2)cc1 | 1 | -6 | 4 | . | -1 | 18
Cc1ccc(OCCC(=O)OCC(=O)Nc2cc(C)cc(C)c2)cc1 | 16 | 5 | 5 | 0 | -4 | -2
Cc1ccc(C(=O)OCC(=O)NC(=O)c2cccn2C)cc1[N+](=O)[O-] | 2 | 6 | -3 | -2 | -7 | -1
COc1cccc([C@@H]2CC=C(C(=O)O)[C@H](c3ccccc3)N2S(=O)(=O)c2ccc(C)cc2)c1 | 2 | 12 | -6 | 0 | 5 | -6
O=C(CSc1cccc[n+]1[O-])N1CCCc2ccccc21 | 2 | 6 | 0 | 0 | -3 | 6
CC(=O)Oc1ccc2occ(/C=N/c3cc(=O)[nH]c(=S)[nH]3)c(=O)c2c1 | 12 | 2 | 4 | 0 | 5 | -7
CN(C)C=NC(=O)c1[nH]c2ccc(Cl)cc2c1-c1ccccc1 | 29* | -1 | -11 | -5 | 3 | -1
O=C(NC1CCCc2ccccc21)C1CCN(S(=O)(=O)c2ccccc2F)CC1 (stereo not drawn) | 5 | 4 | 58* | -6 | 8 | 5

Compound activity as filed in PubChem BioAssay.
